Measurements published in the supplement of paper PMC10503962.

system: Trichuris muris adult worms; assay: mean motility score (Paragon pixel variance) of adult worms (arbitrary units); higher = more motile worms, i.e. less anthelmintic effect; extreme values may be limits of the assay; details: 100 µM; 24 h
Protocol: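 Primary ex vivo screen of 409 approved drugs against adult Trichuris muris worms: one worm per well in RPMI-1640 with penicillin/streptomycin, 100 µM drug in 1% DMSO, 37 °C, 5% CO2 for 24 h. Motility was recorded with INVAPP (200-frame movies) and scored with the Paragon pixel-variance algorithm. Values are means of triplicate wells run on three occasions; levamisole was the positive control and DMSO the negative control.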

Structure (SMILES) | mean motility score
CCOc1cc2ncc(C#N)c(Nc3ccc(OCc4ccccn4)c(Cl)c3)c2cc1NC(=O)/C=C/CN(C)C [neratinib] | 1890
O=C(c1ccccc1)c1ccc2n1CCC2C(=O)O (stereo not given) [ketorolac] | 2460
O=C(O)[C@@H](O)[C@H](O)C(=O)O [tartaric acid] | 3400
Nc1cc(-c2ccncc2)cnc1O [inamrinone] | 3880
CN1CC(=O)N2[C@H](c3ccc4c(c3)OCO4)c3[nH]c4ccccc4c3C[C@@H]2C1=O [tadalafil] | 990
CCN(CC)C(C)CN1c2ccccc2Sc2ccccc21.Cl (stereo not given) [ethopropazine hydrochloride] | 114
COc1ccc2cc([C@@H](C)C(=O)O)ccc2c1 [(R)-naproxen] | 1390
COc1ccc2cccc(CCNC(C)=O)c2c1 [agomelatine] | 3270
CCCCOc1cc(C(=O)NCCN(CC)CC)c2ccccc2n1 [dibucaine] | 2070
NCCS(=O)(=O)O [taurine] | 1780
O=C(O)/C=C/C(=O)O [fumaric acid] | 3100
C=C(c1ccc(C(=O)O)cc1)c1cc2c(cc1C)C(C)(C)CCC2(C)C [bexarotene] | 750
O=C1c2cccc(O)c2C(=O)c2c(O)cccc21 [danthron] | 2660
Cn1cnc([N+](=O)[O-])c1Sc1ncnc2nc[nH]c12 [azathioprine] | 3550
C[C@@H](c1ncncc1F)[C@](O)(Cn1cncn1)c1ccc(F)cc1F [voriconazole] | 4350
NNCCc1ccccc1 [phenelzine] | 3810
CN1Cc2c(N)cccc2C(c2ccccc2)C1 (stereo not given) [nomifensine] | 2230
C#C[C@]1(O)CC[C@H]2[C@@H]3CCC4=CC(=O)CC[C@@H]4[C@H]3CC[C@@]21CC [levonorgestrel] | 3390
Cc1ccc(N(C=C2NCCN2)c2cccc(O)c2)cc1 [phentolamine] | 2960
CCOC(=O)c1ncn2c1CN(C)C(=O)c1cc(F)ccc1-2 [flumazenil] | 3230

Structure (SMILES) | mean motility score
Cc1cn(-c2cc(NC(=O)c3ccc(C)c(Nc4nccc(-c5cccnc5)n4)c3)cc(C(F)(F)F)c2)cn1 [nilotinib] | 2370
Cc1nnc(SCC2=C(C(=O)[O-])N3C(=O)[C@@H](NC(=O)Cn4cnnn4)[C@H]3SC2)s1.[Na+] [cefazolin sodium] | 1680
CN1CCN(C2=Nc3cc(Cl)ccc3Nc3ccccc32)CC1 [clozapine] | 2870
Cc1[nH]c2ccccc2c1CCNCc1ccc(/C=C/C(=O)NO)cc1 [panobinostat] | 2620
Cc1cc2cc3c(C)cc(=O)oc3c(C)c2o1 [trioxsalen] | 2070
CN(C)CCOC(=O)C(c1ccccc1)C1(O)CCCC1 (stereo not given) [cyclopentolate] | 2640
CN(CCOc1ccc(CC2SC(=O)NC2=O)cc1)c1ccccn1 (stereo not given) [rosiglitazone] | 603
NNc1nncc2ccccc12 [hydralazine] | 1960
Oc1nc2ccccc2n1CCCN1CCC(n2c(O)nc3cc(Cl)ccc32)CC1 [domperidone] | 3910
COc1cc2nccc(Oc3ccc(NC(=O)C4(C(=O)Nc5ccc(F)cc5)CC4)cc3)c2cc1OC [cabozantinib] | 3950
Cc1c(O)cccc1C(=O)N[C@@H](CSc1ccccc1)[C@H](O)CN1C[C@H]2CCCC[C@H]2C[C@H]1C(=O)NC(C)(C)C [nelfinavir] | 1430
CC[C@H]1OC(=O)[C@H](C)[C@@H](O[C@H]2C[C@@](C)(OC)[C@@H](O)[C@H](C)O2)[C@H](C)[C@@H](O[C@@H]2O[C@H](C)C[C@H](N(C)C)[C@H]2O)[C@](C)(OC)C[C@@H](C)C(=O)[C@H](C)[C@@H](O)[C@]1(C)O [clarithromycin] | 2330
CN(C)CC[C@@H](c1ccc(Cl)cc1)c1ccccn1.O=C(O)/C=C\C(=O)O [dexchlorpheniramine maleate] | 1140
CCCCCCCCCCCCCCCCO [cetyl alcohol] | 1880
CCCc1cc(O)nc(S)n1 [propylthiouracil] | 3720
Clc1ccc2c(c1)CCc1cccnc1C2=C1CCNCC1 [desloratadine] | 930
CNC[C@H](O)c1ccc(O)c(O)c1 [epinephrine] | 3270
O=C1NCCN1CCN1CCC(c2cn(-c3ccc(F)cc3)c3ccc(Cl)cc23)CC1 [sertindole] | 0
CS(=O)(=O)Nc1ccc([N+](=O)[O-])cc1Oc1ccccc1 [nimesulide] | 1.33
CS(=O)(=O)OCCCCOS(C)(=O)=O [busulfan] | 3180
